# VP16 counter = counter-screen for ROR gamma inhibitors: Gal4-VP16 reporter. 3.5% of 310,000 active. AID 2546. Potency, µM (highest dose often 53.6 µM), inactives show at the highest dose activity, negative = inhibition, usual class: inhibitors. Drosophila S2 Gal4-VP16 UAS-luciferase, luminescence, 20 h;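 also: Gal4-VP16 expression switched on by copper sulfate through the metallothionein promoter; potency is read from the fitted curve at half-maximal effect; % is scaled to controls: 0 for no effect and ±100 for the full control effect; nearly all actives have a fitted effect of over 50% in size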
# SW480 rerep = DNA re-replication induction in SW480 cells | SW480 DNA re-replication, Hoechst DNA content imaging, 48 h | Potency, µM (titrated, usually from 46.1 µM), for inactives: at the top dose re-replication activation, hits mostly activators | 1.8% of 340,000 active; also: potency is read from the fitted curve at half-maximal effect; % of control where 0% means no effect; nearly all actives have a fitted effect of over 55% in size
#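 250 cells/well; 23 nL cpd via pin tool; 48 hr, 37 C, 5% CO2; Hoechst 40 min; imager read of total nuclear intensity, ex 405/em 500-530 nm.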
# RORg inh = blocks mouse ROR gamma transcriptional activity. Drosophila S2 Gal4-RORgamma UAS-luciferase reporter, 20 h. Potency, µM (titrated, usually from 53.6 µM), for inactives: at the highest dose activity change, negative = inhibition, hits mostly inhibitors. 5.4% of 310,000 active; also: potency is read from the fitted curve at half-maximal effect; % is scaled to controls: 0 for no effect and ±100 for the full control effect; nearly all actives have a fitted effect of over 60% in size
# Target sequence (P51450 whole entry, looked up, the tested form may be a part): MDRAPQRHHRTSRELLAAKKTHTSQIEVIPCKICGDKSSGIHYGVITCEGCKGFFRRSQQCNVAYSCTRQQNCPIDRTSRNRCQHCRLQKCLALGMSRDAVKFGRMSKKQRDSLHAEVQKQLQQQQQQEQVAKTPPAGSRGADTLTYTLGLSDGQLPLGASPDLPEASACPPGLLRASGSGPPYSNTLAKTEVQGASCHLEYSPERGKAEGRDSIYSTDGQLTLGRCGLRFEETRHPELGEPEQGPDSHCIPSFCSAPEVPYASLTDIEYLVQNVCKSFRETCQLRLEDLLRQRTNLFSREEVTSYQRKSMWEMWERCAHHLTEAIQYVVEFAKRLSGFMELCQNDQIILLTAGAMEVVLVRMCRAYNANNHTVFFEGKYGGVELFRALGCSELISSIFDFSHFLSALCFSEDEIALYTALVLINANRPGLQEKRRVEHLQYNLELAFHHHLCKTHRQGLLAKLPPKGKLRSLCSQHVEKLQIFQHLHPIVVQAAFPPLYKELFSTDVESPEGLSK
#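 Compounds are pin-transferred onto Drosophila Schneider cells expressing a copper-inducible Gal4–ROR gamma transactivation domain fusion. After 1 hr, copper sulfate is added to 700 uM final; luciferase is read 20 hr later.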
# IL-1B inflam inh = inhibitors of inflammasome signaling (IL-1 beta secretion); activity change, % at 57.5 µM; THP-1 LPS/ATP IL-1B secretion, AlphaLISA, 16 h; stronger effect = lower value; AID 743279; 4.7% of 360,000 active; in the data active = activity change below about -50%; inconclusive = mostly about -30% to -49%; also: % is scaled to controls: 0 for no effect and ±100 for the full control effect
#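 Secreted IL-1B measured by AlphaLISA bead assay after 16 h compound exposure of THP-1 cells; compounds (final up to 57.5 uM) added 1 h before LPS (250 ng/mL) and ATP (1.25 mM) stimulation; lower signal means less secretion.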
# MCF10A rerep = DNA re-replication induction in MCF 10a cells; MCF 10A DNA re-replication, Hoechst nuclear intensity, 48 h; Potency, µM (titrated, usually from 46.1 µM), without a hit: at the top dose activity, positive = re-replication, usual class: activators; 2.9% of 350,000 active; also: potency is read from the fitted curve at half-maximal effect; % of control where 0% means no effect; nearly all actives have a fitted effect of over 50% in size
# * hit, by the source's call; i = inactive; u = inconclusive; x = no result given; [ ] = dose if it differs, or a comment. Sampled rows, rich in hits. Any-hit rate of the full collection: about 11%. Unless noted, calls follow the shape of the dose curve; as a rule, active = well fitted curve in the direction sought with a large enough effect; inconclusive = small, poorly fitted or top-dose-only effect, or another doubt; inactive = no such curve, though single readings can be large; an effect the other way counts as inactive or inconclusive.
SMILES,VP16 counter,SW480 rerep,RORg inh,IL-1B inflam inh,MCF10A rerep
O=C(N/N=C/c1ccc(Br)s1)c1ccccc1[N+](=O)[O-],6.31µM*,6.6%,2.51µM*,-4.4,1.8%
Cc1nc(Nc2nc(CSc3ccc(Cl)cc3)cc(=O)[nH]2)nc2ccccc12,-4.3%,u,-2.2%,9.5,11.5%
CCc1cc2c(nc1CC)CCN(CC/C(C)=N/O[C@@H](C)CN1CCCc3nc(C)c(C)cc31)C2,5.5%[10 µM],x,0.0%[10 µM],x,x
Cc1ccc(Nc2nc(N)c(C#N)c(CC#N)c2C#N)cc1,5.4%,u,20.0%,-97.0*,20.6µM*
N#Cc1ccc(S(=O)(=O)N2CCCCC2c2cc(C(=O)N3CCOCC3)no2)cc1 (centres undefined),x,x,x,9.8,x
CC(C)=NOCc1ccc(-c2cn([C@@H]3COC[C@@H]3O)nn2)cc1,4.6%[10 µM],x,2.7%[10 µM],x,x
Cc1ccccc1NC(=O)c1ccccc1NC(=O)c1cccs1,22.5%,-62.8%,33.2%,5.2,-24.2%
COc1ccc(C(=O)C2CCCN(Cc3cccn3-c3ccccn3)C2)cc1F (centres undefined),-12.5%,1.7%[1.84 µM],u,-52.2*,u
COc1ccccc1/C=C/C(=O)N1CCc2cc(OC)c(OC)cc2C1C (centres undefined),-4.3%,-1.3%,16.7%,-70.0*,-14.0%
CN(C)c1ccc(/C=N/NC2=NS(=O)(=O)c3ccccc32)cc1,5.62µM*,-0.4%,3.98µM*,28.4,-1.5%
CC1(CCc2ccccc2)NC(=S)N(c2ccccc2)N1 (centres undefined),20µM*,3.7%,u,16.7,19.3%
CSc1cccc(NC(=O)NNC(=O)C2CCN(S(=O)(=O)N(C)C)CC2)c1,-6.8%,13.0%,-10.6%,12.5,0.4%
NC(=S)NNc1cc(Cl)cc(Cl)c1,3.98µM*,1.4%,2.24µM*,-3.3,-2.1%
C/C(=N\OCC(=O)Nc1ccccc1Br)c1cccs1,8.9%,0.146µM*,30.4%,-5.8,u
c1ccc(-c2onc(-c3ccco3)c2-c2ccc3[nH]ccc3c2)cc1,-24.0%,-2.0%,34.1%,-11.4,u
CC(O)(c1ccccc1)c1nc(-c2ccncc2)cs1 (centres undefined),x,x,x,-0.6,x
COc1ccc(-c2cc(C(F)(F)F)n3nc(C(N)=O)cc3n2)cc1,x,x,x,23.3,x
COC(=O)c1ccc(COC(=O)c2ccc(N(C)C)cc2)cc1,u,u,-7.1%,-7.0,8.2µM*
Cc1cc(-n2nc(C)cc2C)n2nc(C)c(-c3ccc(Cl)cc3)c2n1,1.4%,-14.9%,11.5%,-13.5,3.2%
Cc1ccc(CN=Cc2[nH]c3ccc(Br)c(Cl)c3c2O)cc1,u,-9.1%,12.6µM*,0.0,3.9%
COc1cc(SC)ccc1C(=O)Nc1nccs1,u,u,7.94µM*,0.0,u
O=c1cc(O)n(Cc2ccc(F)cc2)c(=O)[nH]1,-3.2%,-0.1%,23.9%,-9.5,1.1%
Cc1cc(NCC2CCCCC2)nc2ccccc12,6.6%,14.2%,u,-100.1*,25.9µM*
Cc1nn(C)cc1CN1CCCC(C(=O)c2ccc(-c3ccccc3)c(F)c2)C1 (centres undefined),2.0%,3.9%,28.8%,-57.1*,u
CC(OCCN1CCCC1)(c1ccc(F)cc1)c1ccc(F)cc1,-5.7%,-4.7%,-10.3%,-59.5*,8.8%
SMILES,VP16 counter,SW480 rerep,RORg inh,IL-1B inflam inh,MCF10A rerep
S=C(Nc1ccc(Cl)cc1)NC1CC2CCCC(C1)N2C1CC1 (centres undefined),3.98µM*,-4.4%,u,u,-14.2%
OC[C@H]1O[C@@](CO)(O[C@H]2O[C@H](CO)[C@@H](O)[C@H](O)[C@H]2O)[C@@H](O)[C@@H]1O,-3.4%,2.5%,25.0%,x,3.2%
COCCn1c(=S)[nH]c2cc(C(=O)N3CCc4ccccc43)ccc2c1=O,u,-6.9%,12.6µM*,0.0,-0.9%
CCc1nc2c(c(=O)[nH]1)C(CC)(CC)Cc1ccccc1-2,-16.4%,-5.0%[9.22 µM],u,4.9,3.4%
CN(C)S(=O)(=O)Oc1cccc(C(=O)Nc2cccc(Cl)c2)c1,-12.4%,-0.7%,u,-55.7*,3.1%
Cc1nc2cc3c(=O)n(C)cnc3cc2n1Cc1ccccc1,x,x,x,0.0,x
COc1ccc(C(=O)NC(=S)Nc2ccccc2N2CCCCC2)cc1[N+](=O)[O-],1µM*,-1.6%,u,18.3,u
COc1ccc(C(=O)NCCNc2nc3cc(C)cc(C)c3cc2C#N)c(OC)c1,x,x,x,0.0,x
COc1cccc(C(=O)Nc2nc(-c3ccc4c(c3)OCO4)cs2)c1,1.0%,11.1%,29.9%,-10.9,16.4µM*
CC(=O)c1cccc(S(=O)(=O)NC2CCSc3ccccc32)c1 (centres undefined),4.6%,-3.0%,2.8%,35.7,0.1%
COc1ccc(NC(=O)c2cc3ccc(O)cc3o/c2=N\O)cc1,0.1µM*,u,0.0631µM*,u,-8.8%
COc1ccccc1NC(=S)N1CCC(c2nc3cc(C)c(C)cc3[nH]2)CC1,2.5%,-3.6%,-2.9%,-0.6,-3.6%
O=[N+]([O-])c1ccc2c(c1)CO[C@@]21O[C@H](CCO)C[C@H](O)[C@H]1O,x,x,x,11.2,x
N#Cc1ccccc1COC(=O)CCCC1=NS(=O)(=O)c2ccccc2N1,-2.9%,u,12.4%,31.9,-0.9%
Cc1ccc(C(=O)Nc2ccc(N3CCN(S(C)(=O)=O)CC3)cc2)cc1,12.4%,-8.8%,27.0%,5.7,-1.9%
CC(=O)c1cc(C(=O)N2CCCC(C(=O)c3ccc(Cl)cc3)C2)cs1 (centres undefined),1.1%,-10.8%,38.4%,0.0,9.3%
O=S1(=O)C2CC3C=CC2(CN1Cc1cccc(F)c1)O3 (centres undefined),11.3%,x,-17.6%,x,x
O=C(CNC(=O)N1CC(=O)Nc2ccccc21)Nc1cc(Cl)ccc1Cl,-26.1%,-6.1%,-12.5%,-9.6,17.3%
COC1=CC(=O)c2ccccc2C1=O,x,u,x,8.6,18.4µM*
Cc1cc(C)n(-c2nc(C)nc(NCc3ccccc3)n2)n1,5.62µM*,1.6%,1.58µM*,15.1,0.7%
Cc1ccc(OCc2ccc(C(=O)NCc3cccnc3)cc2)cc1C,-9.3%[10 µM],10.7%,-28.1%,-53.8*,10.7%
CCOC(=O)c1cc(-c2ccccc2)nc2ccc(C)cc12,-6.0%,3.7%,14.2%,-6.1,u
O=C(N/N=C/c1ccccc1O)c1ccncc1,2.82µM*,u,3.16µM*,110.1,u
S=C(NCc1cccs1)Nc1cc(Cl)cc(Cl)c1,u,u,12.6µM*,-83.3*,23.1µM*
C=CCN(c1ccccc1)S(=O)(=O)c1cccc(C(=O)N2CC(C)CC(C)C2)c1 (centres undefined),1.7%,u,5.3%,i,10.3µM*
